TDP1 cell CPT – growth inhibition of DT40 Tdp1-/-;hTDP1 cells with camptothecin (screen for TDP1 inhibitors). chicken DT40 Tdp1-/-;hTDP1 cells + 20 nM CPT, ATP luminescence, 48 h. AID 686979. 420,000 compounds, 12% hits. Potency, µM (top dose mostly 46.2 µM), without a hit: top-dose activity change, negative = growth inhibition, most hits filed as inhibitors; note: potency is the fitted concentration of half-maximal effect; nearly all actives have a fitted effect of over 55% in size
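Chicken DT40 Tdp1-/- cells stably complemented with human TDP1 were seeded at 400 cells/well in medium containing 20 nM camptothecin, exposed to pin-transferred compounds, and grown at 37 °C for at least 48 hr. Viability was read as ATP luminescence.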
TDP1 inh – TDP1 (human) enzyme inhibition. 350,000 compounds, 0.28% hits. Potency, µM (doses to about 130 µM), inactives show at the top dose activity change, negative = inhibition, usual class: inhibitors. AID 485290. Q9NUW8. recombinant TDP1, AlphaScreen DNA substrate cleavage; note: potency is the fitted concentration of half-maximal effect; nearly all actives have a fitted effect of over 40% in size
Target sequence (Q9NUW8 whole entry, looked up): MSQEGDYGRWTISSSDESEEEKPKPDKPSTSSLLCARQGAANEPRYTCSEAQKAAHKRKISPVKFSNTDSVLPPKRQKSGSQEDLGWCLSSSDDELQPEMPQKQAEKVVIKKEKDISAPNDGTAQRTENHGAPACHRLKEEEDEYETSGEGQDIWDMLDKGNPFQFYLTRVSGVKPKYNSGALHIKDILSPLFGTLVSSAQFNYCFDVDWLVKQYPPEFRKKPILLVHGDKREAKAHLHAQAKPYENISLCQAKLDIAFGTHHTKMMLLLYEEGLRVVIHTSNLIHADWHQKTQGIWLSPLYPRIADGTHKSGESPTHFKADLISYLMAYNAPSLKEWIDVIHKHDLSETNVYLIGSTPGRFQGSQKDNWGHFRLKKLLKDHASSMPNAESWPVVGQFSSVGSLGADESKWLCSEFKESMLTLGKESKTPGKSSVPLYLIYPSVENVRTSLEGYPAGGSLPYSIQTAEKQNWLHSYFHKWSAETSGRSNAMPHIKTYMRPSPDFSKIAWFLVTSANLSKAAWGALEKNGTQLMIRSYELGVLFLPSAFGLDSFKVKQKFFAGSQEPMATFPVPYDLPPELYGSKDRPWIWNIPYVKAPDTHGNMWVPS
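Recombinant E. coli-expressed Tdp1 (1 nM) preincubated with compound 15 min at RT, then 5'-biotin/3'-phosphotyrosine-FITC DNA substrate (15 nM) added for 5 min. AlphaScreen beads (10 ug/ml) added, 10 min RT; tyrosine-FITC cleavage read as signal loss.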
ELG1 repair inh – ELG1-dependent DNA repair inhibition | Potency, µM (titrated, usually from 46.1 µM), for inactives: top-dose activity change, negative = inhibition, actives largely listed as inhibitors | 330,000 compounds, 2.3% hits | HEK293T ELG1-luciferase reporter, luminescence, 16 h; DNA damage induced by 5-fluorouridine; note: potency is the fitted concentration of half-maximal effect; nearly all actives have a fitted effect of over 55% in size
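HEK293T cells expressing luciferase-tagged ELG1 (2,000/well) received 5-Fluorouridine plus compound or DMSO for 16 hr at 37 °C. Luciferase was read by ONE-Glo luminescence after 30 min at room temperature.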
TDP1 cell noCPT – qHTS for Inhibitors of human tyrosyl-DNA phosphodiesterase 1 (TDP1): qHTS in cells in absence of CPT; DT40 Tdp1-/- hTDP1 cells, no CPT, ATP luminescence, 48 h; Potency, µM (top dose mostly 46.2 µM), for inactives: at the highest dose activity change, negative = growth inhibition, hits mostly inhibitors; 420,000 compounds, 15% hits; AID 686978, 2013; note: potency is the fitted concentration of half-maximal effect; nearly all actives have a fitted effect of over 55% in size
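Compound effects on proliferation are scored in DT40 Tdp1-/-;hTDP1 cells in the absence of CPT. ATP levels (CellTiter-Glo luminescence) are recorded after a ≥48 hr, 37 °C incubation.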
IL-1B inflam inh – blocks inflammasome-driven IL-1 beta release; 360,000 compounds, 4.7% hits; AID 743279; THP-1 LPS/ATP IL-1B secretion, AlphaLISA, 16 h; hits give low values; activity change, % at 57.5 µM; in the data active = activity change below about -50%; inconclusive = mostly about -30% to -49%
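THP-1 cells pretreated 1 hr with compounds (up to 57.5 uM final), then stimulated with LPS (250 ng/mL final) plus ATP (1.25 mM final); secreted IL-1B measured by AlphaLISA after 16 hr, decreased signal indicating inhibition.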
Giardia kill – Giardia lamblia killing. Giardia lamblia trophozoite viability. activity change, % at 7.66 µM, hits read low. 340,000 compounds, 0.15% hits; in the data active = activity change below about -80%; inconclusive = between about -30% and that limit;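 note: parasites exposed to compound for two days anaerobically before the ATP read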
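Trophozoites 100 cells/well + cpd; 48 hrs, 37 deg C, anaerobic. ATPLite 1-Step added, 15-30 min RT, luminescence read (ATP-based viability).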
The depositor's hits bear a star; ? = inconclusive; / = no result shown; [ ] = remark or other dose. An excerpt weighted towards active compounds, which were near 19% of everything screened. Unless noted, calls come from the whole dose curve; as a rule, active = well fitted curve in the direction sought with a large enough effect; inconclusive = small, poorly fitted or top-dose-only effect, or another doubt; inactive = no such curve, though single readings can be large; an effect the other way counts as inactive or inconclusive. % is set by controls: 0 for no effect and ±100 for the full control effect.

SMILES	TDP1 cell CPT	TDP1 inh	ELG1 repair inh	TDP1 cell noCPT	IL-1B inflam inh	Giardia kill
CCCCCn1c(=O)c(C(=O)Nc2ccccn2)c(O)c2ccccc21	3.7µM*	/	-1%	4.6µM*	15	17
O=C(COc1cccc(Cl)c1)N1CCN(CCc2ccncc2)CC1	-23%	4%	/	-1%	/	/
C[C@]12CC[C@@H]3c4ccc(O)cc4C[C@@H](CCCCCCCCCS(=O)CCCC(F)(F)C(F)(F)F)[C@H]3[C@@H]1CC[C@@H]2O (stereo not given in full)	-40%	/	/	?	/	/
CCOc1ccc(NC(=O)CN(c2ccc(Cl)cc2C)S(=O)(=O)c2ccccc2)cc1	8.2µM*	3%	/	10µM*	/	/
Cc1ccc(/C(CSc2nccn2-c2ncc(C(F)(F)F)cc2Cl)=N\O)cc1	?	3%	-5%	18µM*	1	3
O=C1CN=C(c2ccccc2)c2cc([N+](=O)[O-])ccc2N1	-21%	0%	6%	3%	-78*	-29
O=C1OC(=O)c2ccccc21	/	17%	/	/	/	/
Cc1cccc(C)c1-n1nnnc1C(c1ccccc1OC(F)(F)F)N1CCC(n2c(=O)[nH]c3ccccc32)CC1 (stereo not given)	8.2µM*	/	/	5.8µM*	-81*	/
O=C(NCCc1ccc(Cl)cc1)C(=O)NCC(c1cccs1)S(=O)(=O)c1cccs1 (stereo not given)	?	10%	/	13µM*	/	/
CCN(CC)S(=O)(=O)c1ccc(C(=O)NC(=S)N2CCN(c3ccccc3O)CC2)cc1	?	/	/	18µM*	-20	/
COc1ccc(-n2c(=S)[nH]c3ccc(C)cc3c2=O)cc1	-5%	/	/	-4%	10	/
CCCCn1c(O)c(C=NC2CC3CCC2(C)C3(C)C)c(=O)[nH]c1=O (stereo not given)	?	3%	-6%	?	10	-3
CN1CCC(O)(c2ccc(Cl)cc2)C(C(=O)c2ccc(Cl)cc2)C1 (stereo not given)	2.6µM*	3%	2%	2.9µM*	-15	-2
CCn1c(C)c(C(=O)O)c2cc(OC)ccc21	-8%	9%	0%	1%	38	8
COC(=O)C1=C(C(=O)OC)C2OC1c1cc3ccccc3cc12	0.46µM*	/	/	0.73µM*	0	-2
C#CCOc1ccc2c(c1)c(C(C)=O)c(C)n2Cc1ccccc1	-30%	0%	21µM*	?	-4	-19
O=C(C[N+]12CCC(CC1)C(CO)C2)c1ccc([N+](=O)[O-])cc1 (stereo not given)	-29%	2%	9.2µM*	?	3	3
N#CCCN(C(=O)COC(=O)c1ccc2c(c1)NC(=O)CS2)c1ccc2c(c1)OCCO2	-17%	8%	?	?	-3	2
CN(C)C/C=C(\c1ccc(Br)cc1)c1cccnc1	-28%	6%	14%	?	-25	-5
O=C(CSc1nnc(NC(=O)c2cccc(F)c2)s1)NCc1ccco1	-15%	1%	?	12%	3	-19
CCc1ccc(NP(=O)(Oc2ccccc2F)Oc2ccccc2F)cc1	?	6%	?	?	-102*	8
COC(=O)C1=C(N)Oc2c(c(=O)oc3ccccc23)[C@]12C(=O)N(C)c1ccccc12	?	4%	1%	?	0	0
c1ccc2c(c1)CN(Cc1ccc3c(c1)OCO3)Cc1cnnn1-2	?	/	/	10µM*	13	/
CCOc1ccc(NC(=O)c2c(C)nn(Cc3ccccc3)c2Cl)cc1	0%	0%	-2%	-4%	10	-8
CNC(=O)c1cccn(Cc2ccc(C(F)(F)F)cc2)c1=O	-20%	5%	?	?	56	-2
SMILES	TDP1 cell CPT	TDP1 inh	ELG1 repair inh	TDP1 cell noCPT	IL-1B inflam inh	Giardia kill
Cc1ccc2c(c1)N(C(=O)CCC(=O)N1CCC3(CC1)OCCO3)CC(C)O2 (stereo not given)	-9%	2%	-10%	-28%	-12	1
COc1cc(/C=C/c2nc3ccccc3c(=O)n2-c2ccccc2O)ccc1O	?	/	?	?	-66*	-2
O=C(O)CCCC[C@H]1SC[C@H]2NC(=O)N[C@@H]21	/	29%[21 µM]	/	/	/	/
C=CCn1c(O)c(C(C)=O)c(=O)[nH]c1=O (tested in a mixture with another compound)	4%	2%	18%	9%	-18	3
C[C@]12CCC3C(CC[C@H]4C[C@H](OC(=O)c5cccnc5)CC[C@]34C)C1CCC2=O (stereo not given in full)	?	7%	?	23µM*	21	10
CC(=O)O[C@H]1CC[C@]2(C=O)C3CC[C@]4(C)[C@@H](C5=CC(=O)OC5)CC[C@]4(O)C3CC[C@]2(O)C1 (stereo not given in full)	/	10%	/	/	/	-14
COc1cccc(CN(C)C[C@@H]2OCc3ccccc3-c3c(n(C)c4ccccc34)C(=O)N([C@@H](C)CO)C[C@H]2C)c1	-22%	/	/	?	-27	/
O=C(c1ccc(Cl)cc1)c1cn(Cc2ccccc2)c2cc3c(cc2c1=O)OCCO3	?	10%	/	23µM*	/	/
O=C(NN=Cc1ccc2c(c1)CCC2)c1cccc([N+](=O)[O-])c1	?	/	/	?	-9	/
COC[C@]12CN(C)C3C4[C@H](OC)[C@H]1C3([C@@H](OC)C[C@H]2O)[C@@H]1C[C@@]2(O)[C@H](OC(=O)c3ccccc3)[C@@H]1[C@]4(OC(C)=O)[C@@H](O)[C@@H]2OC	5%	/	/	-6%	-14	-12
Cc1nc2ccc(Cl)cc2c(=O)n1-c1ccccc1Cl	-26%	/	-23%	-85%	-11	3
CCC(C)n1c(O)c(/C=N/N2CCOCC2)c(=O)[nH]c1=S (stereo not given)	23µM*	0%	0%	-91%	3	12
OC12CCCCC1C(c1ccccc1)NCC2 (stereo not given)	-20%	-1%	-11%	-2%	0	-6
CCN(CC)C(=O)c1ccc2c(c1)C1C=CCC1C(C(=O)O)N2 (stereo not given)	-14%	/	-14%	?	0	-5
COc1c(Cl)cc(Cl)cc1C(=O)Nc1cccc(-c2nc3ccccc3o2)c1C	?	-8%	/	?	/	/
COc1ccc(OC(=O)N(C)C[C@@H]2OCc3ccccc3-c3c(n(C)c4ccccc34)C(=O)N([C@H](C)CO)C[C@@H]2C)cc1	6%	/	/	23µM*	-11	/

Screens as filed in PubChem BioAssay.
